The supplement of paper PMC10042075
Several values for one entry are separate records, joined by “and”; a condition that tells them apart may be missing. Identical values can stand only once. Counter-ions that a name gives are not always drawn. ± gives the standard deviation of the averaged measurements.

The molecules below were run on LASCPC-01 (assay: cell viability relative to DMSO control (fraction); higher = less growth inhibition (more viable cells)). Details: 2 µM; 72 h.
Experimental: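 High-throughput single-dose screen in the LASCPC-01 NEPC cell line in 384-well plates. Cells were treated with each compound at 2 µM for 72 h, and viability was read by CellTiter-Glo luminescence. Values are normalised to the DMSO control (compound/DMSO) from three replicates; only the 5-HT-related subset of the 7315-compound library is given.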

SMILES	cell viability
O=C(O)Cc1c[nH]c2ccc(O)cc12 [5-Hydroxyindolacetic acid]	0.928
Fc1ccc([C@@H]2CCNC[C@H]2COc2ccc3c(c2)OCO3)cc1 [Paroxetine HCl]	1.02
CN1CCC(=C2c3ccccc3CCc3sccc32)CC1 [Pizotifen]	0.586
C=CCc1ccccc1OCC(O)CNC(C)C (stereo not given) [Alprenolol]	1.03
CC1CCN(CC[C@H]2CCCN2S(=O)(=O)c2cccc(O)c2)CC1	0.707 and 0.855
Cn1cc(C(=O)OCC2CCN(CCNS(C)(=O)=O)CC2)c2ccccc21	0.959
CN1[C@@H]2CC[C@H]1CC(OC(=O)c1c[nH]c3ccccc13)C2 (stereo not given in full) [3-Tropanyl-indole-3-carboxylate hydrochloride]	1.04
Cc1cc2c(s1)Nc1ccccc1N=C2N1CCN(C)CC1 [Olanzapine]	1.02 ± 0.042
Clc1ccc2c(c1)N=C(N1CCNCC1)c1ccccc1N2 [N-Desmethylclozapine]	0.907
CNS(=O)(=O)Cc1ccc2[nH]cc(CCN(C)C)c2c1 [Sumatriptan Succinate]	0.971
N[C@@H]1CC[C@@H](c2ccc(Cl)c(Cl)c2)c2ccccc21 [Dasotraline hydrochloride]	1.13
CN1CCN(c2nc3cc(C(F)(F)F)ccc3n3cccc23)CC1	0.521
CN[C@H]1CC[C@@H](c2ccc(Cl)c(Cl)c2)c2ccccc21 [Sertraline hydrochloride]	0.958
O=C(OC1C[C@@H]2CC3C[C@H](C1)N2CC3=O)c1c[nH]c2ccccc12 (stereo not given in full) [Dalasetron Mesylate Hydrate]	0.985
COc1ccccc1N1CCN(CCCCN2C(=O)c3ccccc3C2=O)CC1 [NAN-190 hydrobromide]	0.884
COc1ccccc1N1CCN(CCN2C(=O)CC3(CCCC3)CC2=O)CC1	0.815
CCCCN1CCC(CNC(=O)c2c3n(c4ccccc24)CCCO3)CC1 [Piboserod]	1.21
CN(C)CCCN1c2ccccc2CCc2ccc(Cl)cc21 [Clomipramine hydrochloride]	0.987
CN(C)CCC=C1c2ccccc2CCc2ccccc21 [Amitriptyline HCl]	1.15
Fc1ccc([C@@H]2CCNC[C@H]2COc2ccc3c(c2)OCO3)cc1 [Paroxetine hydrochloride hemihydrate (MW = 374.83)]	1.09

SMILES	cell viability
Cc1ccc(Sc2ccccc2N2CCNCC2)c(C)c1 [Vortioxetine]	0.666
CN1CCC(=C2c3ccccc3C=Cc3ccccc32)CC1 [Cyproheptadine hydrochloride]	1.14
CNCCC(Oc1ccc(C(F)(F)F)cc1)c1ccccc1 (stereo not given) [Fluoxetine hydrochloride]	0.686
COc1ccccc1N1CCN(CCCNc2cc(=O)n(C)c(=O)n2C)CC1 [Urapidil]	1.18
CN(C)CCCN1c2ccccc2CCc2ccccc21 [Imipramine hydrochloride]	1.13
CCN(CC)CCOC(=O)C(Cc1cccc2ccccc12)CC1CCCO1 (stereo not given) [Nafronyl oxalate]	1.07
COc1ccc(NC(=O)Nc2ccc(F)cc2F)cc1-c1c(Br)cnn1C [Nelotanserin]	1.09
COc1ccccc1N1CCN(CCN2C(=O)CC3(CCCC3)CC2=O)CC1 [BMY 7378 dihydrochloride]	1.07
Cn1ccc2cc(NC(=O)Nc3cccnc3)ccc21	1.03
CN(C)CC[C@@H](c1ccc(Cl)cc1)c1ccccn1 [Dexchlorpheniramine Maleate]	0.891
Cc1cc(NC(=O)Nc2ccc3c(ccn3C)c2)sn1	0.944
CC(N)C(=O)OC(C)(C)Cc1ccc(Cl)cc1 (stereo not given) [Alaproclate hydrochloride]	1.13
Cc1ccc(C(=O)Oc2ccc(C(CN(C)C)C3(O)CCCCC3)cc2)cc1 (stereo not given) [Ansofaxine hydrochloride]	0.931
CN1CC2c3ccccc3Oc3ccc(Cl)cc3C2C1 (stereo not given) [Asenapine]	0.974
CN(C)C/C=C(/c1ccc(Br)cc1)c1cccnc1 [Zimelidine dihydrochloride]	1.01
Cc1cnc(CNCC2(F)CCN(C(=O)c3ccc(F)c(Cl)c3)CC2)nc1	0.989
O=C(CCCCCN1CCN(c2ccccc2-c2ccccc2)CC1)NC1CCCc2ccccc21 (stereo not given) [LP 12 hydrochloride hydrate]	0.972
Cc1nc2n(c(=O)c1CCN1CCC(c3noc4cc(F)ccc34)CC1)CCCC2 [Risperidone]	0.99
CN1CCN2c3ccccc3Cc3ccccc3C2C1 (stereo not given) [Mianserin hydrochloride]	1.04
CN1CCCCC1CCN1c2ccccc2Sc2ccc([S+](C)[O-])cc21 (stereo not given) [Mesoridazine Besylate]	1.07
